Reference: PubChem BioAssay AID1835 (Johns Hopkins Ion Channel Center, 2009)
In all, about 2,400 compounds went through this assay and about 750 (31%) were called active.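 Rule for the calls: active = median signal gain over dofetilide-blocked control wells reaching their mean plus 3 SD, so readout 1 at least 0; inactive = the rest.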 This is one part of the list.

These compounds were tested against Voltage-gated inwardly rectifying potassium channel KCNH2 (Homo sapiens) (UniProt Q12809) (assay: hERG protection against dofetilide inhibition, confirmation, cell-based, thallium flux, duplicate retest, dofetilide IC70 (AID 1835)). Conditions: hERG cell line, FluxOR thallium flux, dofetilide-blocked; at 10 µM; active compounds read high.
Voltage-gated inwardly rectifying potassium channel KCNH2 (Homo sapiens), sequence (Q12809 whole entry, looked up): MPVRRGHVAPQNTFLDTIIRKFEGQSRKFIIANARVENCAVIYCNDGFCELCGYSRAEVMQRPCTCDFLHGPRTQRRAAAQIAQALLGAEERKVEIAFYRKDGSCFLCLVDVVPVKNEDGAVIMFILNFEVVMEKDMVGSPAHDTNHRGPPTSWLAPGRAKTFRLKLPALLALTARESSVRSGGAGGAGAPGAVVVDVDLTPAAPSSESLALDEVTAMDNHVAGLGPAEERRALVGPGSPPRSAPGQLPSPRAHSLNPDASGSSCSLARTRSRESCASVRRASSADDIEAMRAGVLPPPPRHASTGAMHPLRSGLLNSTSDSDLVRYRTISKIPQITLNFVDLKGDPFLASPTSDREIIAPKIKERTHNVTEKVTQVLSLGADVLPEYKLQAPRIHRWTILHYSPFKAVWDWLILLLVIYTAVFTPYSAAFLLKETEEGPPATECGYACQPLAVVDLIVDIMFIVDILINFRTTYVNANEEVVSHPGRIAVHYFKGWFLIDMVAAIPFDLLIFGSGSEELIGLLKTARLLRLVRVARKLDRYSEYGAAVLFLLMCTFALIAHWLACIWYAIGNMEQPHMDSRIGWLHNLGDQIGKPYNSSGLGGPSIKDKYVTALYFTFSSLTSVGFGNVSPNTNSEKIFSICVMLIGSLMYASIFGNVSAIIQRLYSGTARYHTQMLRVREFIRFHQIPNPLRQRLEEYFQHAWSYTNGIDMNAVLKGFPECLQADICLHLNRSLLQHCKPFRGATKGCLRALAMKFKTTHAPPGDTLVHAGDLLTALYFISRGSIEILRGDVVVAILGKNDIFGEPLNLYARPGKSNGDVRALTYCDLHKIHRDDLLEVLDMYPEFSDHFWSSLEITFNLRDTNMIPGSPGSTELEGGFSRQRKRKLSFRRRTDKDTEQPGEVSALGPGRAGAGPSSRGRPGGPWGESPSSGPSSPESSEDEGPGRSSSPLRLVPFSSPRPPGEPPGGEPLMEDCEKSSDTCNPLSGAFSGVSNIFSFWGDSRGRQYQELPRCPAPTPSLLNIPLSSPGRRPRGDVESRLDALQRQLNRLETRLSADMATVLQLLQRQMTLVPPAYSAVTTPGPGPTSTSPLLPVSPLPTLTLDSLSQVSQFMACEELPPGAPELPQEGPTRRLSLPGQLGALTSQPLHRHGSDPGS

Row | Structure (SMILES) | activity increase over dofetilide control, less the hit threshold
1 | Cc1ccc(CNS(=O)(=O)c2ccc(C(F)(F)F)cc2)n1C | -18% (inactive)
2 | Cc1ccc(S(=O)(=O)N(C)C)cc1NC(=S)NC(C)CCCC(C)C (centres undefined) | -30% (inactive)
3 | Cc1ccc(CNC(=O)CCc2ccc(S(=O)(=O)NCC(C)C)cc2)cc1 | -8% (inactive)
4 | O=C(O)CCCCCNc1nc(=S)[nH]c2ccccc12 | -7% (inactive)
5 | CCC1(c2ccc(Cl)cc2)NC(=S)N(c2ccc(C)cc2)N1 (centres undefined) | 66% (active)
6 | COCC(=O)NC1CC2CCC(C1)N2C(=S)Nc1ccccc1C(=O)OC (centres undefined) | -6% (inactive)
7 | O=S(=O)(Nc1nc(-c2sccc2Cl)cs1)c1cc(Cl)ccc1Cl | 73% (active)
8 | CN1C(=O)C2(OCC(C)([N+](=O)[O-])CO2)c2ccccc21 (centres undefined) | -7% (inactive)
9 | CC1CCCC(NC(=S)NC(=O)c2cncc(Br)c2)C1C (centres undefined) | -10% (inactive)
10 | CCn1cc(C(=O)NCCN(C)C)c(=O)c2cc(F)c(N3CCN(C)CC3)cc21 | -17% (inactive)
11 | CCOc1ccc(NC(=O)C2C(C(=O)O)C3(Cl)C(Cl)=C(Cl)C2(Cl)C3(Cl)Cl)cc1 (centres undefined) | -8% (inactive)
12 | CCCCCCCc1c(O)nc(SCC(=O)O)[nH]c1=O | -6% (inactive)
13 | C=CCn1c(N2CCCCCC2)nc2c1c(=O)n(C)c(=O)n2C | -7% (inactive)
14 | COc1ccc(Cc2c(O)nc(SCC(=O)NC(C)(C)C)[nH]c2=O)cc1 | -17% (inactive)
15 | C/C(=N\NC(=O)c1ccc(NS(=O)(=O)c2cccs2)cc1)c1ccc2c(c1)OCO2 | -17% (inactive)
16 | O=C(OCCNc1ccc(C(F)(F)F)cc1[N+](=O)[O-])c1cc2ccccc2oc1=O | -10% (inactive)
17 | CC1=NN(C(=O)c2cc(C)nn2C)C(O)(C(F)(F)F)C1 (centres undefined) | -14% (inactive)
18 | O=C(NCC1CCS(=O)(=O)C1)Oc1ccccc1 (centres undefined) | -15% (inactive)
19 | Cc1[nH]c(=O)[nH]c(=O)c1S(=O)(=O)N1CCC(C(=O)NC(C)c2ccccc2)CC1 (centres undefined) | -4% (inactive)
20 | COC(=O)C(C)Sc1nnc(Cc2cc(=O)[nH]c(=O)[nH]2)n1-c1cccc(OC)c1 (centres undefined) | -17% (inactive)
21 | CC(=O)Nc1ccc(S(=O)(=O)N2CCC(C(=O)O)CC2)cc1 | -6% (inactive)
22 | CCOc1ccc2[nH]cc(S(=O)(=O)c3ccc(F)cc3)c(=O)c2c1 | -19% (inactive)
23 | CCC(=O)N1CCCc2ccccc21 | -8% (inactive)
24 | Oc1c(Cl)cc(Cl)cc1C=Nc1ccc(Br)cc1 | 8% (active)
25 | CCOC(=O)c1sc(NC(=S)NC(=O)c2ccco2)nc1C | 7% (active)

Row | Structure (SMILES) | activity increase over dofetilide control, less the hit threshold
26 | CCCCc1cc(=O)oc2c(C)c(OCC(=O)NCc3ccccn3)ccc12 | -9% (inactive)
27 | Cn1nc(C(F)(F)F)c(-c2ccc(Br)cc2)c1NC(=O)c1cccnc1 | 6% (active)
28 | Cc1ccc(NC(=S)NC(=O)c2ccc(-c3ccccc3)cc2)cc1 | -2% (inactive)
29 | O=C(NC(=S)Nc1nc(-c2ccccc2)cs1)c1cncc(Br)c1 | 1% (active)
30 | O=C(O)C1CCN1C1CCCCC1 (centres undefined) | -16% (inactive)
31 | Cc1oc2ccc(OCc3ccc(Cl)cc3)cc2c1C(=O)O | -7% (inactive)
32 | COc1ccc(NC(=O)C(=O)NNC(=O)c2cccs2)c(OC)c1 | 28% (active)
33 | CS(=O)(=O)N(Cc1ccccc1)c1ccc(C(=O)Nc2ccc(C(N)=O)cc2)cc1 | 82% (active)
34 | CCCCn1c(=S)[nH]c2ccccc2c1=O | 3% (active)
35 | CCOC(=O)C1=NN(C(=O)c2cccc(Br)c2)C(O)(C(C)(C)C)C1 (centres undefined) | 79% (active)
36 | CCOc1cc(N2CCCC2)ccc1[N+](=O)[O-] | -3% (inactive)
37 | CC(C)(C)OC(=O)N1CCC2(CC1)Oc1ccc(Cl)cc1C(=O)C21CC(c2ccc(Cl)cc2)=NO1 (centres undefined) | -19% (inactive)
38 | Cc1cccc(/C=C/C(=O)c2cc(Br)ccc(=O)c2O)c1 | -14% (inactive)
39 | COc1ccccc1NC(=S)N1CCCc2ccccc21 | -16% (inactive)
40 | O=C1C(c2ccccc2)C(c2ccccc2)NC(c2ccccc2)C1c1ccccc1 (centres undefined) | -17% (inactive)
41 | CCOC(=O)c1c(NC(=S)NC)sc2c1CCCC2 | 42% (active)
42 | CCOC(=O)C1CCN(C(=O)CCS(=O)(=O)c2ccc3c(c2)CCN3C(=O)CC)CC1 | -17% (inactive)
43 | CCC(=O)Nc1ccc(N2CCOCC2)c(S(=O)(=O)Nc2ccc(OC)cc2)c1 | -26% (inactive)
44 | CC(O)C(NS(=O)(=O)c1ccc(Cl)cc1)C(=O)OCc1cc([N+](=O)[O-])cc2c1OCOC2 (centres undefined) | -12% (inactive)
45 | O=C(CNC(=O)c1ccccc1)NCc1ccc(Cl)cc1 | -8% (inactive)
46 | C=CCn1c(=S)[nH]c2cc(-c3ccccc3)sc2c1=O | 6% (active)
47 | S=c1[nH]c(-c2ccccc2)cs1 | 66% (active)
48 | O=C(NCC1CCCCC1)c1cccnc1Cl | -14% (inactive)
49 | CC(C)CC(=O)Nc1nc(=S)ss1 | -11% (inactive)
50 | Cc1ccc(NC(=O)C2C3CCC(O3)C2C(=O)O)cc1C (centres undefined) | -1% (inactive)

Row | Structure (SMILES) | activity increase over dofetilide control, less the hit threshold
51 | Cc1nn(-c2ccccc2)c(Cl)c1/C=C1\SC(=S)NC1=O | 51% (active)
52 | O=C(COc1ccc(Cl)cc1)NNC(=O)C(=O)NC1CCCCC1 | -9% (inactive)
53 | O=C(NC(=S)Nc1cccc(Cl)c1N1CCCCC1)c1ccco1 | 52% (active)
54 | O=C(NC(=S)NNC(=O)[C@H]1C[C@@H]1c1ccccc1)c1cccc(F)c1 | -14% (inactive)
55 | Cc1ccc(/C=C/C(=O)c2ccccc(=O)c2O)cc1C | 8% (active)
56 | CC(Oc1ccc(Br)cc1Br)C(=O)Nc1cccnc1 (centres undefined) | 9% (active)
57 | COC(=O)c1sc(NC(=S)NC(=O)c2ccc(C)cc2)nc1C | -3% (inactive)
58 | Cc1cc(C(F)(F)F)c2sc(N)nc2n1 | -11% (inactive)
59 | CCCCNC(=O)CC(NS(=O)(=O)c1ccc(C)cc1)c1ccco1 (centres undefined) | -13% (inactive)
60 | COC(=O)c1c(NC(=O)CN2CCOCC2)sc2c1CCC(C)C2 (centres undefined) | -13% (inactive)
61 | COc1ccccc1C(=O)Nc1ccc(C(=O)N2CCCC2)cc1 | 0% (inactive)
62 | CCN1C(=O)/C(=C/N2CCc3ccccc32)SC1=S | -9% (inactive)
63 | O=C(NC(=S)N1CCN(C/C=C/c2ccccc2)CC1)c1ccc(Cl)nc1 | -7% (inactive)
64 | O=C(CSc1nc2ccc(NC(=O)c3ccccc3C(=O)O)cc2s1)Nc1c(Cl)cccc1Cl | 0% (inactive)
65 | O=C(Nc1ccc(-c2csc(Nc3cccc(C(F)(F)F)c3)n2)cc1)c1ccccc1 | -25% (inactive)
66 | COc1ccc(NC(=O)C(=O)NNC(=O)COc2ccc(Cl)cc2)c(OC)c1 | 30% (active)
67 | CCC(C)NC(=O)c1c(-c2cc(Cl)c(OC)c(Cl)c2)noc1C (centres undefined) | -16% (inactive)
68 | O=C(CCCc1c[nH]c2ccccc12)Nc1ccc(S(=O)(=O)Nc2ncccn2)cc1 | -19% (inactive)
69 | CC(NC(=O)c1ccc(F)cc1)c1ccc2c(c1)CCCC2 (centres undefined) | -12% (inactive)
70 | Cc1ccc(C(=O)CC(=O)COc2ccc(Cl)cc2C)cc1 | 24% (active)
71 | Cc1cc(NC(C)C)n2c(nc3ccccc32)c1C#N | -18% (inactive)
72 | OC(COC(c1ccccc1)c1ccccc1)CN1CCCCC1 (centres undefined) | -18% (inactive)
73 | CC(NC(=O)NC1CCCCC1)c1ccc2c(c1)OCO2 (centres undefined) | 1% (active)
74 | Cc1ccc(NC(=O)C(=O)NNC(=O)c2cccs2)cc1 | 74% (active)
75 | CCCOc1ccc(C(=O)NNC(=S)NC(=O)c2ccco2)cc1 | -41% (inactive)

Row | Structure (SMILES) | activity increase over dofetilide control, less the hit threshold
76 | CSc1ccccc1NC(=S)NCc1ccc(Cl)cc1 | -15% (inactive)
77 | COc1ccc(C(=O)CC(=O)C(=O)Nc2ccccc2Cl)cc1 | 31% (active)
78 | COc1cc(/C=C2/C(=O)NN(c3ccccc3)C2=O)cc(Br)c1O | -25% (inactive)
79 | CCOC(=O)C1CCCN(C(=O)CN2C(=O)c3ccccc3C2=O)C1 (centres undefined) | -20% (inactive)
80 | CC1CCN(c2ccccc2NC(=S)NC(=O)c2ccco2)CC1 | -6% (inactive)
81 | Cc1sc2nc(C(C)C)nc(SCC(=O)NCc3ccco3)c2c1C | 16% (active)
82 | O=C(COC(=O)C1CCC(=O)N1)Nc1cc(Cl)ccc1Cl (centres undefined) | -13% (inactive)
83 | COc1ccc(NC(=O)c2cc(S(=O)(=O)N3CCOCC3)ccc2N2CCOCC2)cc1 | -16% (inactive)
84 | COc1ccccc1NC(=O)C1CCCN1C(=O)Nc1ccc(F)cc1 (centres undefined) | -14% (inactive)
85 | O=C(Nc1ccc(Cl)cc1)Nn1cnnc1 | -14% (inactive)
86 | CCOc1ccc2nc(/N=C/c3c(C)[nH]n(-c4ccccc4)c3=O)sc2c1 | 100% (active)
87 | O=C(NC(=S)Nc1nc2c(s1)CSc1ccccc1-2)c1ccccc1 | 21% (active)
88 | CCCn1c(CC)nc([N+](=O)[O-])c1S(=O)(=O)c1ccccc1 | 3% (active)
89 | COc1cccc(/C=C2/C(=O)NN(c3ccc(C)c(C)c3)C2=O)c1 | -14% (inactive)
90 | CCN(C(=O)c1cc2c(=O)[nH]c3ccc(C)cc3c2s1)c1ccccc1F | -15% (inactive)
91 | S=c1[nH]c(-c2cccs2)cn1-c1ccccc1 | -5% (inactive)
92 | C=CCN1C(=O)C(Cc2ccc(OCC)cc2)SC1=Nc1ccc(C(=O)O)cc1 (centres undefined) | -11% (inactive)
93 | COc1ccc(C(=O)NC2CC3CCCC(C2)N3Cc2ccccc2)cc1 (centres undefined) | -11% (inactive)
94 | O=C1c2ccccc2NC(c2ccc(Br)s2)N1O (centres undefined) | 41% (active)
95 | O=C1NC(=O)/C(=C/c2cc3c(cc2Br)OCO3)S1 | -17% (inactive)
96 | CCCn1c(SC(C)C(=O)N2CCOCC2)nc2ccc(Br)cc2c1=O (centres undefined) | -11% (inactive)
97 | CCn1c(=S)[nH]c2c(c1=O)C(C)(C)Cc1ccccc1-2 | 26% (active)
98 | CCC(C)N(C(=O)CSc1nnc(NC(C)C)s1)C1CCS(=O)(=O)C1 (centres undefined) | -11% (inactive)
99 | CCOC(=O)c1c(NC(=O)/C=C/c2ccco2)sc(C)c1C | -14% (inactive)
